Assay results taken from publication PMC7819943, “Rice protein-binding microarrays: a tool to detect cis-acting elements near promoter regions in rice”.
Over roughly 68,000 sequences, “fluorescence intensity (a.u.)” has its median near 9,100; the highest 2% begin near 16,000. The sample holds the highest values, similar sequences and a random draw of the others, so the mix is not that of the screen.

The sequences below were run against OsWRKY34 (Oryza sativa, UniProt Q0JBA9 1-250) (assay: protein-binding microarray (RPBM); PBS, 2% BSA, 51.3 ng/ul salmon testes DNA, 50 uM zinc acetate, 200 nM TF, 25 C, 1 h; high values mean tight binding). Details: protein: recombinant; tags: N-terminal polyhistidine and DsRed monomer fusion (pET32a); label: CyDye5-dUTP incorporated in the synthesized complementary strand; 3' TTTTT single-stranded linker to array surface; dsDNA, one strand shown.
OsWRKY34, sequence (Q0JBA9 entry or part of it): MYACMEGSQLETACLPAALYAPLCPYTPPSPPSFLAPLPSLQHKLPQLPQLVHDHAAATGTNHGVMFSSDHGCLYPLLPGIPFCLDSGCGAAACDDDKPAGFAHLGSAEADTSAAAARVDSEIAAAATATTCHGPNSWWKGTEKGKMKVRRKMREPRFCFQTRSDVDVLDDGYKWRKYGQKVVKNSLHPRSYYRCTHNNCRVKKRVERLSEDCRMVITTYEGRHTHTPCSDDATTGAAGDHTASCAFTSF
Procedure, shortened: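 The binding signal is fluorescence intensity per array feature (arbitrary units). Readings came from an Axon 4000B scanner after a washed, 2% BSA-blocked, double-stranded custom Agilent array had been incubated for 1 h at 25 °C with 200 nM protein and 50 µM zinc acetate. The protein was a Ni–NTA-purified transcription factor fused N-terminally to polyhistidine and DsRed, expressed in E. coli BL21-CodonPlus.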

Sequence | binding signal
CTCTCTCTCTCTCTCTCTCTCTCTCTCCAACGCGCGCGCGCGGAGTCACCTAGTGCAG | 8700 fluorescence intensity (a.u.)
CCCACTAACTTATGGCTTTTCCCATCCGTGCTATATCCCTCGGAGTCACCTAGTGCAG | 9270 fluorescence intensity (a.u.)
CTTTCCTTTCTTTGTTTTTTATCTTTGTTTTCTTTCTTCCCGGAGTCACCTAGTGCAG | 11800 fluorescence intensity (a.u.)
ACTTTGTCACTTGACTTATTCTCTGGCCGTGCGTATAAATCGGAGTCACCTAGTGCAG | 8150 fluorescence intensity (a.u.)
AAGGTCGTTGACTTTTTATTCGTCCTCGTCTAATTTCTCCCGGAGTCACCTAGTGCAG | 33600 fluorescence intensity (a.u.)
ATTGACTTTTTCTTACACTGTTTAACCATTCGTCTTATTCCGGAGTCACCTAGTGCAG | 14000 fluorescence intensity (a.u.)
CCACTCACTCTGTGTTTCACTTGCTGCCTTTCAGTTGCAACGGAGTCACCTAGTGCAG | 8820 fluorescence intensity (a.u.)
CACACTATAGCTAGTACTAGTACTAGTACTACTTAAACTACGGAGTCACCTAGTGCAG | 8120 fluorescence intensity (a.u.)
ATCCTGGACTATGGCTTTCTCTCGTAGCACGATTTTTCTTCGGAGTCACCTAGTGCAG | 10600 fluorescence intensity (a.u.)
CCGGGTGGAGGGCGGGGAAGCGGCGGCGGAACTCCGGGCTCGGAGTCACCTAGTGCAG | 8490 fluorescence intensity (a.u.)
GTAGCTCGTCGTCACTGCCCATAGTACTCTGGCTTAGCTACGGAGTCACCTAGTGCAG | 8030 fluorescence intensity (a.u.)
GTTACCCCGATTAGTTAGTTTATGTTGTACATGCTGTTGACGGAGTCACCTAGTGCAG | 11000 fluorescence intensity (a.u.)
CGCCGTTGACTTTTTCTCATATGTTTGACCATTCATCTTACGGAGTCACCTAGTGCAG | 38900 fluorescence intensity (a.u.)
CTAGTCCTTCGTTTGAGTCCTTATATAACATTGATAGTACCGGAGTCACCTAGTGCAG | 8500 fluorescence intensity (a.u.)
TAGGGAGGGTTGTGGGGAGGGGAGCTGTGGCCGCAATGTCCGGAGTCACCTAGTGCAG | 19400 fluorescence intensity (a.u.)
ATTTTAATGTATGACGCCGTTGACTTTTTGTCCAACGTTTCGGAGTCACCTAGTGCAG | 25600 fluorescence intensity (a.u.)
GATGCCATTTTTAAACAATTCCATGCCTTGTTTCCATTTCCGGAGTCACCTAGTGCAG | 13400 fluorescence intensity (a.u.)
TTCATATCTGCTTTTTCCTATATATGTGTGTGTGACTGCACGGAGTCACCTAGTGCAG | 9710 fluorescence intensity (a.u.)
CCTCCGCTTCTTCGCCGCCGCCGCCATCCCGCCCTAGCGACGGAGTCACCTAGTGCAG | 9070 fluorescence intensity (a.u.)
GCTCCAGATCTGTGGGTGTCTTTGGGTGAGTGGGCAAATACGGAGTCACCTAGTGCAG | 11200 fluorescence intensity (a.u.)
TCACGGCTCATTTTTGAAATAAGTTTTTAGCACAGTTTATCGGAGTCACCTAGTGCAG | 8740 fluorescence intensity (a.u.)
TAGCGTCGTTGACTTTTGAACACATTTTTATCATTTAAATCGGAGTCACCTAGTGCAG | 22400 fluorescence intensity (a.u.)

Sequence | binding signal
ATCTTTTTCTACTATCACTATATCATATTCTATTTTTTTTCGGAGTCACCTAGTGCAG | 10500 fluorescence intensity (a.u.)
ACTAGGGTTCTCTTCTCACTCCATCGCTAGCGGCGGCTCACGGAGTCACCTAGTGCAG | 8340 fluorescence intensity (a.u.)
ACTTGATGTTCTTTCGTTCTTTCCTGCGAAAACGTCAGGCCGGAGTCACCTAGTGCAG | 25600 fluorescence intensity (a.u.)
CAGTGTCCGTTTTCTCCGACAAACTCGGCGTGGCCACAGTCGGAGTCACCTAGTGCAG | 9840 fluorescence intensity (a.u.)
TTTGGATTGGGTTTGGTGGTTGGGTGGGAGGGAGGGAGCTCGGAGTCACCTAGTGCAG | 28600 fluorescence intensity (a.u.)
TTCTTTTCGGTTGATTGTTTTTCTTTGTATTTCAGTGTTGCGGAGTCACCTAGTGCAG | 9180 fluorescence intensity (a.u.)
ATTTCTTGGAGACCGTTGACTCCTCTCTCTCTATTTCCATCGGAGTCACCTAGTGCAG | 12400 fluorescence intensity (a.u.)
GCTCGCTTTCTCAGGTCTTTCTCTTCCCCGTATCCCCACTCGGAGTCACCTAGTGCAG | 10500 fluorescence intensity (a.u.)
CCGCGATCTGTTTCGTCCAGCTTAATTTGTTGCTGTTCTGCGGAGTCACCTAGTGCAG | 11300 fluorescence intensity (a.u.)
TTCACGTAACTTACTTGCTCTAATCGTCGGTGGCTGGATCCGGAGTCACCTAGTGCAG | 9270 fluorescence intensity (a.u.)
TTCATCCCCTAACCCTTTCTTTGTTCATCTTGTTCTTCCTCGGAGTCACCTAGTGCAG | 9970 fluorescence intensity (a.u.)
TTCATCGTAAACGTTACTTCTCGTTATAAATTGATTTTTTCGGAGTCACCTAGTGCAG | 10100 fluorescence intensity (a.u.)
GTTTTTCCTCTCTGCTTGTAACGCGTGATGTAAAATTTTCCGGAGTCACCTAGTGCAG | 11000 fluorescence intensity (a.u.)
GTTCATTTTCATGTTATTTTTCATGTAACTACATTATTATCGGAGTCACCTAGTGCAG | 8990 fluorescence intensity (a.u.)
GTATCAGTGTATAAGTTTGAGCACCATTTTTCCATGATCTCGGAGTCACCTAGTGCAG | 9200 fluorescence intensity (a.u.)
GCGCTACTTCGCTCGACCACCCGCCCGCCTTCCACTGCCACGGAGTCACCTAGTGCAG | 8550 fluorescence intensity (a.u.)
CATTTGTGGTTTGTACATATTTATATAAGTTATTATAAATCGGAGTCACCTAGTGCAG | 9060 fluorescence intensity (a.u.)
GATTTTTTCGGACTTGGTCTCGGTCTTTTTGTTTGGTTATCGGAGTCACCTAGTGCAG | 10200 fluorescence intensity (a.u.)
TCGTTGATTTTTGACATGATGTTTGACCATTCTTATTATTCGGAGTCACCTAGTGCAG | 9750 fluorescence intensity (a.u.)
CACCGTTGACTTTTTCTCACATGTTTGACCATTCGTCTTACGGAGTCACCTAGTGCAG | 48400 fluorescence intensity (a.u.)
TCTCCTCCATCATCGCAGCCAACTCCAACATCCTGAGCTCCGGAGTCACCTAGTGCAG | 9510 fluorescence intensity (a.u.)
